In PubChem BioAssay AID686979 (National Center for Advancing Translational Sciences (NCATS), 2013):
Among all 420,000 compounds or so, about 50,000 (12%) were called active. Inconclusive results (about 26%) are left out. The entries come from a sample that favours actives as a whole. A number with no mark means an inactive call. Calls come from the whole dose curve; as a rule, active = well fitted inhibition curve with a large enough effect; inconclusive = small, poorly fitted or top-dose-only effect; inactive = flat fitted curve, though single readings scatter.

Assay: qHTS for Inhibitors of human tyrosyl-DNA phosphodiesterase 1 (TDP1): qHTS in cells in presence of CPT; note: nearly all actives have a fitted effect of over 55% in size
Conditions: chicken DT40 Tdp1-/-;hTDP1 cells + 20 nM CPT, ATP luminescence, 48 h; series mostly up to 46.2 µM; activity change, negative = growth inhibition: at the top concentration
In short: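 Cell growth measured by CellTiter-Glo luminescence after a minimum 48 h, 37 C compound exposure with 20 nM CPT in Tdp1-knockout DT40 cells stably expressing hTDP1, seeded 400/well; qHTS titration format.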
% is set by controls: 0 for no effect and ±100 for the full control effect; potency is the fitted concentration of half-maximal effect.

Structure (SMILES) | activity change, negative = growth inhibition | Potency
CN(C)S(=O)(=O)c1ccc(N2CCCC2)c(C(=O)NCc2ccccc2)c1 | -14.6% | 
COc1ccc(Cl)cc1NC(=O)COc1ccc2c(c1)OCO2 | 4.49% | 
CCN(CC)c1ccc(C(=O)N/N=C/c2ccc(N3CCOCC3)cc2)cc1 | 1.61% | 
O=C(NNC(=S)NCc1ccco1)C(c1ccccc1)c1ccccc1 | 2.82% | 
O=C(CSc1nccn1-c1cccc(F)c1)NC1CCCC1 | 5.14% | 
COc1cc(OC)c2c(c1Cl)OC1(C2=O)C(O)=CC(=O)CC1C (stereo not drawn) | -20.9% | 
COc1ccc(N(CC(=O)NCCSCc2cccc(Cl)c2)S(C)(=O)=O)cc1 | -0.225% | 
COC(=O)C(NS(=O)(=O)c1ccc(F)cc1)c1ccccc1 (stereo not drawn) | -24.2% | 
COC(=O)C1=C(C)Nc2ncnn2C1c1cccnc1 (stereo not drawn) | -0.87% | 
CCOc1ccc(N(CC(=O)NC2CCCCCC2)S(=O)(=O)c2c(C)[nH]c(=O)[nH]c2=O)cc1 | 10.3% | 
COc1cccc(-c2nc3nc(C)cc(C)n3c2NC2CCCCC2)c1 |  | 18.4 µM (active)
C[C@H](CO)N1C[C@H](C)[C@H](CN(C)CC2CC2)Oc2ccc(NC(=O)CCN3CCOCC3)cc2C1=O | 9.49% | 
CN(C)C(=O)c1nc2ccc(Cl)cn2c1CN1CCN(c2ncccn2)CC1 | -7.94% | 
Cc1[nH]c2ccccc2c1C(=O)C(=O)N(C)c1ccccc1 | 6.6% | 
Cc1ccc2[nH]cc(CCNC(=O)C3CCCCC3)c2c1 | -21.5% | 
Cc1ccc(OCC(=O)Oc2ccccc2[N+](=O)[O-])cc1 | 9.02% | 
CCCn1nc(NS(=O)(=O)c2ccc(F)cc2)c2cc3ccccc3nc21 | -5.62% | 
CCOC(=O)CCCCCC(=O)Nc1ccc2c(c1)CC(=O)N([C@@H](C)CO)C[C@H](C)[C@@H](CN(C)Cc1ccccc1)O2 |  | 18.4 µM (active)
CCCc1nc(-c2ccccc2O)n(-c2ccccc2)n1 | -27.4% | 
CC(=O)Nc1ccc(S(=O)(=O)N2CCC(C(=O)NC3CC3)CC2)cc1 | 2.36% | 
CNC(=O)C(NC(=O)c1ccccc1)=C(C)C | 1.28% | 
CC1(C2CC2)NC(=O)N(CC(=O)N2CCN(c3ccccc3F)CC2)C1=O (stereo not drawn) | -21.8% | 
Fc1ccc2cnc(-c3ccccc3)cc2c1 | -40.8% | 
COc1ccc(Cn2ccn(Cc3cccc(OC)c3)c(=O)c2=O)cc1 | -27% | 
COC(=O)c1ccccc1NC(=O)CSc1ccccn1 | 2.84% | 

Structure (SMILES) | activity change, negative = growth inhibition | Potency
O=C(COC(=O)/C=C/c1cccc(Cl)c1)NCc1cccs1 | 1.25% | 
CCc1ccccc1N1CC(c2nc3ccccc3n2CCCCOc2ccccc2)CC1=O (stereo not drawn) | -23.8% | 
Cc1ccc(C)c(S(=O)(=O)N2CC(=O)Nc3ccccc32)c1 | -7.38% | 
COc1ccc(C(=O)CCC(=O)Nc2ccc(Cl)cc2)cc1 | 1.8% | 
CCN1C(=O)[C@@H]2[C@@H](c3ccc(-c4cccc(Cl)c4)cc3)N3CCC[C@@]3(C(=O)OC)[C@@H]2C1=O |  | 14.6 µM (active)
COc1cc(Nc2nc(-c3ccc(OC)c(OC)c3)nc3ccccc23)cc(OC)c1 |  | 5.8 µM (active)
CCOC(=O)c1c(NC(=O)/C(C#N)=C/c2ccccc2)sc2c1CCC2 | -3.28% | 
CC1CCc2c(sc3nc4n(c(=O)c23)CCS4)C1 (stereo not drawn) | -28.3% | 
O=C(Nc1cccc(S(=O)(=O)N2CCCCC2)c1)c1ccc2c(c1)OCO2 |  | 25.9 µM (active)
O=C1CCC(=O)N(c2ccccc2)N1 | 4.59% | 
COc1ccccc1-c1cc(C(=O)N2CCCCC2)no1 | -28.7% | 
CS(=O)(=O)N1CCCCC1c1cc(C(=O)NCc2ccccc2)no1 (stereo not drawn) | 15.2% | 
CCOc1ccc(NC(=O)CN(C)C(=O)CSc2ccccc2)cc1OCC | -19.4% | 
COc1ccc(CCNC(=O)CCc2c(C)nc3c(c(C)nn3-c3ccc(C)c(C)c3)c2C)c(OC)c1OC | 1.23% | 
O=C(CCc1ccccc1Cl)Nc1ccc(S(=O)(=O)Nc2nccs2)cc1 | 5.1% | 
Cc1ccc(NC(=O)CN2CCC(C(N)=O)CC2)cc1[N+](=O)[O-] | -17.2% | 
COc1ccc(N2CCN(C(=O)CNC(=O)c3ccc(Br)o3)CC2)cc1 | 13.1% | 
O=C(O)CSc1nccc2ccccc12 | -1.02% | 
Cc1ccc(N(CC(=O)NC2CCCCC2)C(=O)CCCC(=O)Nc2ccccn2)c(C)c1 | -6.89% | 
COC(=O)c1sccc1NC(=O)c1ccc(Cl)cc1 | -0.881% | 
C[C@H]1CN([C@@H](C)CO)C(=O)CCCn2cc(nn2)CO[C@@H]1CN(C)S(=O)(=O)c1ccccc1C#N | 0.957% | 
S=C(NCCC1=CCCCC1)Nc1ccccc1 |  | 16.4 µM (active)
Cc1ccc(S(=O)(=O)NCC(=O)N2CCN(c3ccccn3)CC2)cc1 | -5.89% | 
O=C(COC(=O)/C=C/c1cn(-c2ccccc2)nc1-c1cccnc1)Nc1ccc(Cl)cc1Cl |  | 9.2 µM (active)
CCOc1ccc(S(=O)(=O)NCC2CCCO2)cc1 (stereo not drawn) | 14.8% | 

Structure (SMILES) | activity change, negative = growth inhibition | Potency
COc1ccc2nc(NC(=O)[C@@H]3CCCN3C(=O)c3cccs3)sc2c1 | 3.56% | 
COc1ccccc1CN1CCCC(N2CCN(c3ccc(F)cc3)CC2)C1 (stereo not drawn) | -27.6% | 
CC1=C(C(=O)Nc2cccc(C(=O)NCC(C)c3ccccc3)c2)SCCO1 (stereo not drawn) |  | 16.4 µM (active)
O=C1NCC(Nc2ccccc2)C(=O)N1 (stereo not drawn) | 19% | 
CCOC(=O)C1CCN(C(c2ccc(F)cc2)c2sc3nc(-c4ccco4)nn3c2O)CC1 (stereo not drawn) | -0.823% | 
Cc1ccc(N(C(=O)CNC(=O)c2ccco2)C(C(=O)NC2CCCC2)c2ccncc2)cc1 (stereo not drawn) | 3.72% | 
N#CCc1c(C#N)c(N)nc(N2CCCC2)c1C#N | 15.6% | 
CCN(CC(=O)Nc1c(F)cccc1F)C(=O)c1ccc(-c2ccc(C(C)=O)cc2)o1 | -25.2% | 
COc1ccc(C2NC(=O)N(C)C3=C2C(=O)N(c2ccc(C(=O)O)cc2)C3)cc1 (stereo not drawn) | -7.11% | 
CCCCCCNC(=O)O[C@H]1CN(C(=O)OC(C)C)N(C(=O)OC(C)C)[C@@H]2CN(S(=O)(=O)c3ccc(C)cc3)C[C@]12O |  | 18.4 µM (active)
S=C(NCc1cccnc1)Nc1ccc(Cl)cc1Cl | -0.527% | 
CCOc1ccc(C(CC(=O)O)NC(=O)C23CC4CC(CC(C4)C2)C3)cc1OC (stereo not drawn) |  | inactive
CCCn1c(N)c(C(=O)CSc2nnc3n2CCCCC3)c(=O)[nH]c1=O | -2.04% | 
CC(C)(C)c1ccc(C(=O)C[n+]2cccc3cc(Cl)ccc32)cc1 |  | 5.01 µM (active)
COc1ccc(S(=O)(=O)N2CCOC2CNC(=O)C(=O)NCc2ccncc2)cc1OC (stereo not drawn) | 3.82% | 
COC(=O)C1=C(c2ccccc2)c2ccccc2S(=O)(=O)N1CC(=O)Nc1ccccc1C(F)(F)F | -28.1% | 
Cc1ccc(NC(=O)/C(=C\c2ccccc2)NC(=O)c2ccco2)cc1 | 19.2% | 
Cn1cnnc1SCC(=O)Nc1ccc(N2CCOCC2)cc1 | 7.87% | 
COc1ccc(OCc2cccc(C(=O)N3CCCC3)c2)cc1 | -16.4% | 
CCOC(=O)c1ccccc1NC(=O)c1nn(-c2ccc(OC)c(Cl)c2)c(=O)c2c1c1ccccc1n2C | 13.7% | 
CCn1c(SCC(=O)NC2CCCC2)nnc1-c1ccoc1C | -9.67% | 
COC(=O)c1c(NC(=O)c2cc(=O)c3c(C)cc(C)cc3o2)sc2c1CCCC2 | 6.35% | 
Cc1ccccc1NCC(=O)N/N=C\c1ccc([N+](=O)[O-])s1 |  | 8.2 µM (active)
COc1ccc(S(=O)(=O)N(C)CC(=O)NCCCN2CCOCC2)cc1Cl | 3.43% | 
COc1cc(NS(=O)(=O)c2ccc3ccccc3c2)c2ncccc2c1 |  | 8.2 µM (active)

Structure (SMILES) | activity change, negative = growth inhibition | Potency
CCCCNC(=O)C[C@@H]1C[C@@]2(C(=O)OCC)CCC=C2N(Cc2ccco2)C1=O | -11.1% | 
COc1ccccc1NS(=O)(=O)c1ccc(C)c(C(=O)NCC(c2ccco2)N(C)C)c1 (stereo not drawn) | 12.3% | 
O=C(NCCCN1CCOCC1)c1ccccc1NS(=O)(=O)c1ccc(F)cc1 | 18.5% | 
Cn1nc(C(F)(F)F)c2cc(C(=O)N3CCOCC3)sc21 | 6.01% | 
COc1ccc(NC(=O)Cn2c(=O)cc(C)c3c(C)nn(-c4cccc(Cl)c4C)c32)cc1OC | -8.29% | 
CCCCOC(=O)CSc1ncnc2sc3c(c12)CCC(C)C3 (stereo not drawn) | -16.3% | 
O=C(O)C1CCC(CNS(=O)(=O)c2ccc(Br)cc2)CC1 (stereo not drawn) | 0.756% | 
N#C/C(=C\c1ccccc1F)c1nc2ccccc2c(=O)[nH]1 | -10.3% | 
CC[n+]1cc(C)ccc1/C=C/c1ccc(N(C)C)cc1 |  | 0.0291 µM (active)
O=C(N/N=C/c1c[nH]c2ccccc12)c1cc2ccccc2o1 |  | 14.6 µM (active)
O=C(NCc1ccccc1)C(c1cccnc1)N(C(=O)c1csnn1)c1ccc(F)cc1 (stereo not drawn) | -0.462% | 
O=C(CN(C(=O)c1nsc(Cl)c1Cl)c1cccc(F)c1)NC1CCCC1 | 8.99% | 
Cc1nn(Cc2ccccc2)c(C)c1C(=O)NCCCN1CCCC1=O | 4.85% | 
CCCn1nc(NC(=O)C(C)C)c2cc3cc(OC)ccc3nc21 |  | 29.1 µM (active)
Cc1ccc(-c2noc(CSc3nnc(-c4cccs4)n3C)n2)cc1 | -25.9% | 
COc1ccc2oc(-c3cccc(NC(=O)CSc4ccc(Cl)cc4)c3)nc2c1 |  | 20.6 µM (active)
CCCCCCCCCCOC(=O)Cn1c(COc2cccc(OC)c2)[n+](C)c2ccccc21 |  | 2.31 µM (active)
CC(C)(C)c1ccc(C(=O)N2CCN(CCNC(=O)C(=O)Nc3ccc(F)cc3)CC2)cc1 |  | 16.4 µM (active)
O=C(Nc1nnc(-c2ccccc2)o1)c1cccc(S(=O)(=O)N2CCOCC2)c1 |  | 13 µM (active)
O=c1oc(/C=C/c2ccccc2)nc2ccccc12 | -3.35% | 
Cn1nccc1NC(=O)CC(CC(=O)O)c1ccccc1 (stereo not drawn) | 7.18% | 
CCCOc1ccc(F)cc1-c1cc(C(=O)NCc2ccc(F)cc2)[nH]n1 |  | 14.6 µM (active)
COc1ccccc1-c1ccc(C(=O)N(C)C(C)c2ccon2)c(N2CCN(c3ccccc3F)CC2)n1 (stereo not drawn) | 15.9% [at 9.04 µM] | 
